# Assay results reported in PubChem BioAssay (NCI).
# Where “and” joins values, the source holds several entries; their conditions need not be identical. Equal values may be shown once. Compounds without any hit were thinned out: in the full panel of roughly 83,000, 20% have a hit.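 Values shown are percent growth following 48 h exposure of cells in 96-well plates to a single concentration of compound; below 10 was considered active.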 Unmarked numbers belong to inactive results. Calls of active or inactive are those of the source.
# System: MDA-MB-468 breast
# Test: NCI-60 one-dose screen, 48 h (100 = growth as untreated, 0 = no growth, -100 = all killed)
# Settings: 10 µM unless noted
row,Structure (SMILES),growth
1,NC(=O)c1cc2c3ccccc3ccn2c1-c1ccccc1,17.5%
2,COc1ccc([C@@H]2c3[nH]c4ccccc4c3C[C@H]3C(=O)N(C4CCN(CC5CCCCC5)CC4)CC(=O)N23)c(OC)c1,58.7%
3,COc1ccc(C2C3=C(COC3=O)N(CCO)c3cc4c(cc32)CCC4)cc1OC (stereo not given),-17.1% (active)
4,NC1(N2SC(S)=C3CCCC=C32)CCCCC1,99.9%
5,CC1CC(C)S(=O)(=O)C1 (stereo not given),112%
6,COc1ccc(OC)c(-c2cn3nc(-c4c[nH]c5ccc(Br)cc45)sc3n2)c1,59.1%
7,N#Cc1nc(-c2ccc(Cl)cc2)oc1S(=O)(=O)N1CCN(c2ccc(F)cc2)CC1,105%
8,O=C(O)C1C2C=CC(C2)C1C(=O)O (stereo not given),119% and 22.9% and 92.2%
9,CC(C)CCSc1nc(-c2ccc(F)cc2)c(C#N)c(N2CCN(C)CC2)n1,98.3%
10,CCN(CC)CCNc1ccc([N+](=O)[O-])c2sc3ccccc3c(=O)c12,1.4% (active)
11,CCOc1cccc2c(NC(C)CCCN(CC)CC)c(C)cnc12 (stereo not given),92.9%
12,C[C@H](C(=O)Nc1ccc(S(N)(=O)=O)cc1)S(=O)(=O)c1ccccc1,102%
13,COc1ccc(C2CC(c3ccc(Nc4nc(Nc5ccc(F)cc5)nc(Nc5ccc(Cl)cc5)n4)cc3)=NN2C(C)=O)cc1 (stereo not given),104%
14,CCOC(CN1CCN(CC(C)C(=O)c2ccccc2)CC1)c1ccccc1 (stereo not given),87.2%
15,CC(C)[N+](C)(CCOC(COc1ccccc1)COc1ccccc1)C(C)C,12.8%
16,C#Cc1nc(/C=C/C(=O)NO)cs1,51.7%
17,CCc1cc(OC(=O)N2CCC(N3CCCCC3)CC2)ccc1Nc1cc(-c2ccc(-n3cccn3)cc2)[nH]n1,84.4%
18,C=C1c2c(C)nn(-c3ccc(N)cc3)c2N(C)C23CC1C1(C)c4c(C)nn(-c5ccc(N)cc5)c4N(C)C(C)(CC12)C3 (stereo not given),59.5%
19,O=[N+]([O-])c1cc(-c2ccccc2)c(O)c([N+](=O)[O-])c1,71.5%
20,O=S1(=O)CCC(N(/N=C/c2ccco2)c2ccccc2)C1 (stereo not given),108%

row,Structure (SMILES),growth
1,CC(C)(C)n1nc(C2CC2)c(Br)c1NC(=O)c1ccccc1F,114%
2,Cc1ccc(/C(C#N)=C/c2ccc3c(c2)OCO3)cc1,43.9%
3,CNC(=O)Nc1ccc(Nc2cc(-c3ccc(-n4cccn4)cc3)[nH]n2)c(C)c1,96.3%
4,Nc1c(C(=O)Nc2ccccc2)sc2nc3c(cc12)CCC3,49.7%
5,Nc1ccc2c(c1)C(=O)c1cc(Cl)c(Cl)cc1-2,89.9%
6,COc1ccc(-c2n[nH]nc2-c2cc(OC)c3c(c2OC)OCO3)cc1,-24.1% (active)
7,O=C(CI)NC(=O)NC(=O)NCc1ccccc1,65.5%
8,CSc1nccc(-c2c(-c3ccc(F)c(OCc4ccc(F)cc4)c3)nc3sccn23)n1,23.3%
9,CNC(=O)c1cc(Oc2ccc3c(c2)sc2nc(-c4cc(OC)c(OC)c(OC)c4)cn23)ccn1,4.35% (active)
10,CC(=O)Nc1ccc(/C=C2\SC(=S)N(/C=C(\C(C)=O)C(N)=O)C2=O)cc1,108%
11,C=CCN(CC=C)C(=O)[C@H](CC)[C@@H]1CC[C@@H](C)[C@@H]([C@H](C)[C@@H](O)[C@@H](C)C(=O)[C@H](CC)C2O[C@]3(C=C[C@@H](O)[C@]4(CC[C@@](C)([C@H]5CC[C@](O)(CC)[C@H](C)O5)O4)O3)[C@H](C)C[C@@H]2C)O1 (stereo not given in full),-19.1% (active)
12,CCOP(=O)(O)OP(=O)(O)OCC,107%
13,N#Cc1c(N)n2c(nc1=Nc1ccc(Cl)cc1)sc1cc(Cl)ccc12,22.5%
14,COc1cccc(Cc2nn3cc(-c4ccccc4)nc3s2)c1,92.1%
15,CSc1nc(N)n2nccc2n1,114%
16,COc1ccc(C2CC(=O)Oc3c(OC)c4c(c(OC)c32)OCO4)cc1 (stereo not given),96.9%
17,CCCC(=O)Nc1ccc2c(c1)CN1C(=O)c3ccccc3C1=N2,97.8%
18,O=C1Nc2c(c(=O)n(-c3ccccc3)c3ccccc23)C(c2ccc(Cl)cc2)N1 (stereo not given),119%
19,O=C(O)c1ccc(-n2cc(CNc3ccc(Cl)cc3)c(-c3ccccc3)n2)cc1,102%
20,C/C(CC(=O)NNc1ccc([N+](=O)[O-])cc1)=N\Nc1ccc([N+](=O)[O-])cc1,97.7%
